Results reported in paper PMC7862700, “An all-to-all approach to the identification of sequence-specific readers for epigenetic DNA modifications on cytosine”.

Assays:
Assay in all cases: DAPPL (digital affinity profiling via proximity ligation, sequencing); 10 mM Tris-HCl pH 7.5, 50 mM NaCl, 1 mM DTT, 4% glycerol, room temperature, 30 min; GST-TFs on glutathione beads, 16-mer random dsDNA library, 0.1% formaldehyde crosslink after washing; high values mean tight binding
HSF1 = HSF1 (Homo sapiens, UniProt Q00613 1-529); conditions: protein: recombinant; tags: N-terminal GST; chain copies: 3; dsDNA, one strand shown
HSF1, sequence (Q00613 whole entry, the tested form may be a part): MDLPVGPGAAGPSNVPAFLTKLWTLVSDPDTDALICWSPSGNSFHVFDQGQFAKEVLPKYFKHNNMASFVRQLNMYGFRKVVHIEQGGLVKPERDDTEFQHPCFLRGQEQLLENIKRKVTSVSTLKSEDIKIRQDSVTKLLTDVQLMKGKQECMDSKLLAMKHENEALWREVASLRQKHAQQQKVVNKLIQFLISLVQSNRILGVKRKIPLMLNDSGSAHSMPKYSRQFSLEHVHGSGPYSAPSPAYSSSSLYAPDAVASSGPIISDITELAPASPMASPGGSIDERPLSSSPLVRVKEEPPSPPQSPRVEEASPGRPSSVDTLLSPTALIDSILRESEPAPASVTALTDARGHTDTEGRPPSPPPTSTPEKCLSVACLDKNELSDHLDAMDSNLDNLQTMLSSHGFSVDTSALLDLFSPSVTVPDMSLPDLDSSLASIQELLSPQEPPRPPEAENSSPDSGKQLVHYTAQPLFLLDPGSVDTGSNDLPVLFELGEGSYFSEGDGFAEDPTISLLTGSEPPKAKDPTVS
Method in brief: (§1)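 Yeast served to express human transcription factors as GST fusions, which were then captured on glutathione beads and labelled with DNA barcodes. Pooled with a tag-only sample, they were incubated with 200 nmole of a 16-mer random double-stranded DNA library for 30 min at room temperature in Tris/NaCl/DTT/glycerol buffer, washed, crosslinked with 0.1% formaldehyde, ligated by proximity, amplified by PCR and sequenced. Dividing each hexamer's read frequency for a factor by its frequency for the tag-only sample gives the binding signal.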

ELF4 = ELF4 (Homo sapiens, UniProt Q99607 1-663); conditions: protein: recombinant; tags: N-terminal GST; dsDNA, one strand shown
ELF4, sequence (Q99607 whole entry): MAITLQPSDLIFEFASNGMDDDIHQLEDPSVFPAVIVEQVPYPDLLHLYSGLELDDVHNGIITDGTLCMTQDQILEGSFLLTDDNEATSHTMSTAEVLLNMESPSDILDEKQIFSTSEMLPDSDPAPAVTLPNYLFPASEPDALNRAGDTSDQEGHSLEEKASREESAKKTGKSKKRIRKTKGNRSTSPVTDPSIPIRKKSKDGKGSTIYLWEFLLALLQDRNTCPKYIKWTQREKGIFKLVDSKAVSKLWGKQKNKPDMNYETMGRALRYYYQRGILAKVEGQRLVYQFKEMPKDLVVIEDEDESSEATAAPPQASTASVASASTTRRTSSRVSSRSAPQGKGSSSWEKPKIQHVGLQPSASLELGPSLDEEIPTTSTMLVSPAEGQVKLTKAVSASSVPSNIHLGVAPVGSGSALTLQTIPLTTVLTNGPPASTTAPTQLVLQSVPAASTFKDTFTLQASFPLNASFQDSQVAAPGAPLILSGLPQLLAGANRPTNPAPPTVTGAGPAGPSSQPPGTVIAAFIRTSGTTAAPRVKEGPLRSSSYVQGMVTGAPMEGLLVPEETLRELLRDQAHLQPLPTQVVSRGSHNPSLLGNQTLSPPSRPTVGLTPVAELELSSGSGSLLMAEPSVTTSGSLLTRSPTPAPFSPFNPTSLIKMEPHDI
Method in brief: as §1

ELK4 = biological target: T1, ELK4 (Homo sapiens, UniProt P28324-2 1-405); conditions: protein: recombinant; tags: N-terminal GST; dsDNA, one strand shown
T1 sequence: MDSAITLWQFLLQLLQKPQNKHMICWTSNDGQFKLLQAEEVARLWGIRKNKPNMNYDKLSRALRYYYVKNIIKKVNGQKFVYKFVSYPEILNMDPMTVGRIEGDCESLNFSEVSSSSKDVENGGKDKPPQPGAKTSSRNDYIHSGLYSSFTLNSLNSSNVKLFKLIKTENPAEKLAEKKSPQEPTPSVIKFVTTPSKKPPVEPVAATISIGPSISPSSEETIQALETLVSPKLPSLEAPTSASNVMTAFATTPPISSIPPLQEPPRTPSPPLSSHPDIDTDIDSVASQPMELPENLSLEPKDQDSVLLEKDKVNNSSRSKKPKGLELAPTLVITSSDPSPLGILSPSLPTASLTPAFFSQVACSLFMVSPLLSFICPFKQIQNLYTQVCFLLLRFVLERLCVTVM
Method in brief: as §1

ETV2 = biological target: T2, ETV2 (Homo sapiens, UniProt O00321 1-342); conditions: protein: recombinant; tags: N-terminal GST; dsDNA, one strand shown
T2 sequence: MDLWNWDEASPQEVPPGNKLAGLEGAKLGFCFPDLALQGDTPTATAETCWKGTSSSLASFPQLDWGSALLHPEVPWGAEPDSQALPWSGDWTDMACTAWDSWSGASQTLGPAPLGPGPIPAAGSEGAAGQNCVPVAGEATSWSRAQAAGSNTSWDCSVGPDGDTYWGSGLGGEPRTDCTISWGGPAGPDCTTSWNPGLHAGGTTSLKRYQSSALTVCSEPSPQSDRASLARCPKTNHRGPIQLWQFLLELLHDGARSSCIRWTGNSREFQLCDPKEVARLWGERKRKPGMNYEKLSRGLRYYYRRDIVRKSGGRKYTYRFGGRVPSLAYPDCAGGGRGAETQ
Method in brief: as §1

CRX = CRX (Homo sapiens, UniProt O43186 1-299); conditions: protein: recombinant; tags: N-terminal GST; dsDNA, one strand shown
CRX, sequence (O43186 whole entry): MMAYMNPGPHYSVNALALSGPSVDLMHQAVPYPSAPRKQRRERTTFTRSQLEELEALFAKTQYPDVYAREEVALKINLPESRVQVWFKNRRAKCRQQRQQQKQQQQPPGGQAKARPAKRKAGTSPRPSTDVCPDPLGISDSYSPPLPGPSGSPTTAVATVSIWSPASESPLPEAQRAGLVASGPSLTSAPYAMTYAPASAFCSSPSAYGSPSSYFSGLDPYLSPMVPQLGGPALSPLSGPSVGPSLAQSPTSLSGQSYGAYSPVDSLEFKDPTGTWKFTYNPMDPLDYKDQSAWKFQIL
Method in brief: as §1

ETV1 = ETV1 (Homo sapiens, UniProt P50549 1-477); conditions: protein: recombinant; tags: N-terminal GST; dsDNA, one strand shown
ETV1, sequence (P50549 whole entry): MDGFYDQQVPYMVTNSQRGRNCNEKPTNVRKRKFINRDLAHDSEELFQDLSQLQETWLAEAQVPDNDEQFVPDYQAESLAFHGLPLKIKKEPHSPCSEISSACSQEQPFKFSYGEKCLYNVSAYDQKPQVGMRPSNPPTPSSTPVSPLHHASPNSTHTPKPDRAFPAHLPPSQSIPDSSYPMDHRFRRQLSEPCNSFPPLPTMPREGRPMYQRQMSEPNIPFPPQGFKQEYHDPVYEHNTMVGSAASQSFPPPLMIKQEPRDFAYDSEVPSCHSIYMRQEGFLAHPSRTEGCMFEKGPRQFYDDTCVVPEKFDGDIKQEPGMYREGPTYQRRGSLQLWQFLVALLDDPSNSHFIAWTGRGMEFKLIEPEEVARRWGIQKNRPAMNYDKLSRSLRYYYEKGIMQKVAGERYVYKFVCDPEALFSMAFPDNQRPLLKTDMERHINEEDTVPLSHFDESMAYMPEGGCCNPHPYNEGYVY
Method in brief: as §1

GABPA = biological target: T3, GABPA (Homo sapiens, UniProt Q06546 1-454); conditions: protein: recombinant; tags: N-terminal GST; dsDNA, one strand shown
T3 sequence: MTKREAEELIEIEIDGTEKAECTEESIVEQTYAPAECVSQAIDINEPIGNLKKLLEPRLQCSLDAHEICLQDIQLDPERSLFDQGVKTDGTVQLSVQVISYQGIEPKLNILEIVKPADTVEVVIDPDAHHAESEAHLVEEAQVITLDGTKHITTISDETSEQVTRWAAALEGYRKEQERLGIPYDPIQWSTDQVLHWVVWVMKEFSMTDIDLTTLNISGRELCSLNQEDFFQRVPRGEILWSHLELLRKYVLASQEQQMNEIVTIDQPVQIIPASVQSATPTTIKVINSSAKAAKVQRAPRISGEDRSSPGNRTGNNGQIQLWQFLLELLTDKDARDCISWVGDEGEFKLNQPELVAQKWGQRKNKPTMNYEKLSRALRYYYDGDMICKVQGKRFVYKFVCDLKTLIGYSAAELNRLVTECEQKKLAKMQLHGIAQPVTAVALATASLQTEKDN
Method in brief: as §1

ERF = biological target: T4, ERF (Homo sapiens, UniProt P50548 1-548); conditions: protein: recombinant; tags: N-terminal GST; dsDNA, one strand shown
T4 sequence: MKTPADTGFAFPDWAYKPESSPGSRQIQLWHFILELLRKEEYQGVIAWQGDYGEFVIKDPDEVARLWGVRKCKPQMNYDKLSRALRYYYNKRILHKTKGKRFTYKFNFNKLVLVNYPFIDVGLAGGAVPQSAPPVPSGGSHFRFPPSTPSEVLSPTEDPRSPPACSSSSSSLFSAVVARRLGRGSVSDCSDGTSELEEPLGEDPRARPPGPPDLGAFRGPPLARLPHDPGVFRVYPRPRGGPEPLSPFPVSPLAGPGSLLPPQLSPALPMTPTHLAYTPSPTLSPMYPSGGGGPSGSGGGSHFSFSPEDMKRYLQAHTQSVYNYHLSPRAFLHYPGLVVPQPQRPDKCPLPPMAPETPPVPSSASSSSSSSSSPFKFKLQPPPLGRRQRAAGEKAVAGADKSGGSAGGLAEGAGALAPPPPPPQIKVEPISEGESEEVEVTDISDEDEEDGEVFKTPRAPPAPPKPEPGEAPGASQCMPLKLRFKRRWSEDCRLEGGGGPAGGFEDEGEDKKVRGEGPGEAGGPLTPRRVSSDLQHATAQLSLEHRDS
Method in brief: as §1

Sequence | binding signal (HSF1) | binding signal (ELF4) | binding signal (ELK4) | binding signal (ETV2) | binding signal (CRX) | binding signal (ETV1) | binding signal (GABPA) | binding signal (ERF)
AGGGTT | 1.02 fold enrichment (6-mer frequency, TF over GST control) | 1.03 fold enrichment (6-mer frequency, TF over GST control) | 1.14 fold enrichment (6-mer frequency, TF over GST control) | 1.03 fold enrichment (6-mer frequency, TF over GST control) | 1.06 fold enrichment (6-mer frequency, TF over GST control) | 1.01 fold enrichment (6-mer frequency, TF over GST control) | – | –
TAGCGC | 1.02 fold enrichment (6-mer frequency, TF over GST control) | 1.01 fold enrichment (6-mer frequency, TF over GST control) | – | – | 1.03 fold enrichment (6-mer frequency, TF over GST control) | 1.07 fold enrichment (6-mer frequency, TF over GST control) | 1.01 fold enrichment (6-mer frequency, TF over GST control) | 1.03 fold enrichment (6-mer frequency, TF over GST control)
